Some targets named below: RELARELA (p65 homodimer) (Homo sapiens, UniProt Q04206 1-307); p50p50 homodimer (Homo sapiens, UniProt P19838 7-356); RELB subunit;p50 subunit (Homo sapiens;Homo sapiens, UniProt Q01201;P19838 120-401;7-356).
Experiment in all cases: protein binding microarray; high values mean tight binding
Holding throughout (conditions): dsDNA, one strand shown

For the next test, the target named is T1, p52p52 homodimer (Homo sapiens, UniProt Q00653 4-332).
T1 sequence: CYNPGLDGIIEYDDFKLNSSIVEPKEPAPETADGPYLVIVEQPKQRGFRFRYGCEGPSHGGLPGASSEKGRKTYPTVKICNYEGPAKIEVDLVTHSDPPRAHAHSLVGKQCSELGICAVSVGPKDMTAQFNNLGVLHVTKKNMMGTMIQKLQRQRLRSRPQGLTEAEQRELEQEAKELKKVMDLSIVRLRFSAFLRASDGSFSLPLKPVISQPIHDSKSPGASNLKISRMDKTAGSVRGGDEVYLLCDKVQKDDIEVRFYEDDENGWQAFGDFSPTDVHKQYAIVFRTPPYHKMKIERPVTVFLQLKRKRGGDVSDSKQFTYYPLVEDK

Test [1] has as its target RELA (p65) subunit of heterodimer;p50 subunit (Homo sapiens;Homo sapiens, UniProt Q04206;P19838 1-307;7-356).
Test [2] deals with RELA (p65) subunit of heterodimer;p52 subunit (Homo sapiens;Homo sapiens, UniProt Q04206;Q00653 1-307;4-332).
In the next test the target is T2, RELB subunit;p52 subunit (Homo sapiens;Homo sapiens, UniProt Q01201;Q00653 120-401;4-332).
T2 sequence 1: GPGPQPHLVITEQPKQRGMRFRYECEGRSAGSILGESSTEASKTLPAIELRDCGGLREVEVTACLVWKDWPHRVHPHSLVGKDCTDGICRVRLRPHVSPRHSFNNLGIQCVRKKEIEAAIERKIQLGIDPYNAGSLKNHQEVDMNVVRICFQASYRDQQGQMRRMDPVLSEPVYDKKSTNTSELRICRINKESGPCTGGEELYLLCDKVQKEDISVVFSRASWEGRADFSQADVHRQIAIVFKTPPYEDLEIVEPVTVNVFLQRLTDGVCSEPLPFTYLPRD
T2 sequence 2: T1 sequence

Test [3] concerns the target C-Rel subunit;p50 subunit (Homo sapiens;Homo sapiens, UniProt Q04864;P19838 1-285;7-356).
For test [4], the target named is T3, C-Rel subunit;p52 subunit (Homo sapiens;Homo sapiens, UniProt Q04864;Q00653 1-285;4-332).
T3 sequence 1: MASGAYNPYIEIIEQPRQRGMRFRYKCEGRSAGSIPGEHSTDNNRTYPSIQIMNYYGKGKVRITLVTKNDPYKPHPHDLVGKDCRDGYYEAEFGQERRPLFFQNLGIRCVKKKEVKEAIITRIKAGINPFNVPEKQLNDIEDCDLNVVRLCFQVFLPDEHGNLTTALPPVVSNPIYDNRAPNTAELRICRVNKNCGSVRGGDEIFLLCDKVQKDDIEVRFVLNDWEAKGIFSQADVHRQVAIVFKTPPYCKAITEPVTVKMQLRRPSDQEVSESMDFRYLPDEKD
T3 sequence 2: T1 sequence

p50p50 homodimer, sequence (P19838 7-356): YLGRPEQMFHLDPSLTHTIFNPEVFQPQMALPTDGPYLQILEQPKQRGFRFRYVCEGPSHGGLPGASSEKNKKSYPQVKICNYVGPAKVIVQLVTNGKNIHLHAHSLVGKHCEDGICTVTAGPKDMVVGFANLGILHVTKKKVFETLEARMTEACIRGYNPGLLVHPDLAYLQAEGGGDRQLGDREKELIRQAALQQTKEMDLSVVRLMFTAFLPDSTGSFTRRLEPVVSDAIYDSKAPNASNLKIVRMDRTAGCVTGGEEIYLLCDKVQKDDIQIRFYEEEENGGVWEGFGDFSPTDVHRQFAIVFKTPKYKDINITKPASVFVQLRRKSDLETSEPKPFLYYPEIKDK
RELARELA (p65 homodimer), sequence (Q04206 1-307): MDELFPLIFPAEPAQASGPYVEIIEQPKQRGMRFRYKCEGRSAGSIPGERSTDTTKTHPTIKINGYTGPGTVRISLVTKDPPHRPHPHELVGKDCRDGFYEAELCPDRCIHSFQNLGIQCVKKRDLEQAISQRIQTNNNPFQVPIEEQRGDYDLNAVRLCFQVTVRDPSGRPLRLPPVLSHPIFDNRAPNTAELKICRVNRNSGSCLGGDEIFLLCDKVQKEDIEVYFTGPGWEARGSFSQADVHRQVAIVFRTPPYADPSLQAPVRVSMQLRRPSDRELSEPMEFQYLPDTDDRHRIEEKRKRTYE
RELA (p65) subunit of heterodimer;p50 subunit, sequence (Q04206 1-307, chain 1 of 2): as the sequence (Q04206 1-307) above
RELA (p65) subunit of heterodimer;p50 subunit, sequence (P19838 7-356, chain 2 of 2): as the sequence (P19838 7-356) above

As for CGAAGCTTCCC, the binding signal in the test with RELARELA (p65 homodimer) was 0.142 z-score; in the test with p50p50 homodimer it was -0.668 z-score; with p52p52 homodimer, -0.466 z-score; in test [1] it was -0.322 z-score; in test [2] it was -0.568 z-score; with RELB subunit;p50 subunit it was -0.617 z-score. Also, the binding signal with RELB subunit;p52 subunit is -0.463 z-score; in [3], -0.253 z-score; in test [4], -0.652 z-score.
Take AGGAAAGTCCC: the binding signal with RELARELA (p65 homodimer) was 2.97 z-score; with p50p50 homodimer, 0.984 z-score; with p52p52 homodimer, 2.54 z-score; in test [1], 2.16 z-score; in test [2] it was 1.77 z-score; with RELB subunit;p50 subunit, 1.45 z-score. In addition, the binding signal in the test with RELB subunit;p52 subunit came to 1.93 z-score; in test [3], 2.17 z-score; in test [4], 2.89 z-score.
Regarding CAATATTTCCC, the binding signal was determined as 2.26 z-score in the test with RELARELA (p65 homodimer); 1.03 z-score with p50p50 homodimer; 0.706 z-score with p52p52 homodimer; 1.27 z-score in test [1]; 1.06 z-score in test [2]; 0.775 z-score with RELB subunit;p50 subunit. Moreover, the results for the binding signal (with RELB subunit;p52 subunit; in test [3]; in [4]) were 0.965 z-score, 1.45 z-score and 1.08 z-score, respectively.
GGGGAATTCCC: the binding signal with RELARELA (p65 homodimer) was 4.86 z-score; in the test with p50p50 homodimer, 2.07 z-score; in the test with p52p52 homodimer, 3.41 z-score; in [1] it was 3.6 z-score; in [2], 3.73 z-score; with RELB subunit;p50 subunit, 3.87 z-score. Moreover, the binding signal with RELB subunit;p52 subunit worked out at 3.85 z-score; in test [3], 3.14 z-score; in test [4] it was 4.19 z-score.
As to GAATTTACCCT, the binding signal turned out to be 0.959 z-score with RELARELA (p65 homodimer); 0.984 z-score with p50p50 homodimer; 0.839 z-score with p52p52 homodimer; 0.86 z-score in test [1]; 0.817 z-score in test [2]; 0.602 z-score with RELB subunit;p50 subunit. The results for the binding signal (with RELB subunit;p52 subunit; in [3]; in test [4]) were 0.504 z-score, 0.6 z-score and 0.479 z-score, respectively.
Turning to CAAATTTTCCC, the binding signal with RELARELA (p65 homodimer) was 2.86 z-score; with p50p50 homodimer it was 1.18 z-score; with p52p52 homodimer, 1.47 z-score; in [1] it was 1.48 z-score; in test [2] it was 1.47 z-score; with RELB subunit;p50 subunit, 1.08 z-score. The binding signal with RELB subunit;p52 subunit was found to be 1.27 z-score; in test [3], 1.5 z-score; in test [4], 1.39 z-score.
Regarding GGAGGTACCCT, the binding signal with RELARELA (p65 homodimer) was -0.125 z-score; in the test with p50p50 homodimer it was 0.0465 z-score; with p52p52 homodimer, -0.0665 z-score; in test [1] it was 0.0938 z-score; in test [2], 0.0265 z-score; with RELB subunit;p50 subunit it was 0.0938 z-score. Also, the binding signal in the test with RELB subunit;p52 subunit was -0.25 z-score; in test [3], -0.0429 z-score; in test [4], 0.0544 z-score.
With AAGGTATTCCT, the binding signal with RELARELA (p65 homodimer) was -0.0185 z-score; with p50p50 homodimer it was -0.222 z-score; in the test with p52p52 homodimer it was -0.0124 z-score; in [1], -0.477 z-score; in test [2], -0.138 z-score; with RELB subunit;p50 subunit it was -0.322 z-score. Further, the results for the binding signal (in the test with RELB subunit;p52 subunit; in [3]; in test [4]) were -0.266 z-score, -0.255 z-score and -0.012 z-score, respectively.
On to GAGTGCGTCCT, for which the binding signal in the test with RELARELA (p65 homodimer) was -0.395 z-score; with p50p50 homodimer it was -1.33 z-score; with p52p52 homodimer, -0.581 z-score; in test [1], -0.981 z-score; in test [2], -0.769 z-score; in the test with RELB subunit;p50 subunit it was -0.991 z-score. In addition, the figures for the binding signal (with RELB subunit;p52 subunit; in test [3]; in test [4]) were -0.844 z-score, -1.14 z-score and -0.662 z-score, respectively.
On to AAGGACGCCCT, for which the binding signal was -0.995 z-score with RELARELA (p65 homodimer); -2.2 z-score with p50p50 homodimer; -0.8 z-score in the test with p52p52 homodimer; -0.915 z-score in test [1]; -0.945 z-score in [2]; -1.1 z-score with RELB subunit;p50 subunit. Besides, the binding signal with RELB subunit;p52 subunit was -0.803 z-score; in test [3], -1.23 z-score; in test [4], -0.928 z-score.
For AGATATTCCCC, the binding signal with RELARELA (p65 homodimer) stood at 1.8 z-score; with p50p50 homodimer, 1.31 z-score; in the test with p52p52 homodimer it was 2.2 z-score; in [1], 2.03 z-score; in test [2], 1.99 z-score; in the test with RELB subunit;p50 subunit it was 1.8 z-score. For the same sequence, the binding signal is 1.96 z-score in the test with RELB subunit;p52 subunit, 1.64 z-score in [3] and 1.71 z-score in [4].
In the case of CAAATAATCCT, the binding signal is -0.308 z-score in the test with RELARELA (p65 homodimer); -0.88 z-score with p50p50 homodimer; -0.501 z-score with p52p52 homodimer; -0.911 z-score in test [1]; -0.746 z-score in test [2]; -0.974 z-score with RELB subunit;p50 subunit. Further, the binding signal is -0.846 z-score with RELB subunit;p52 subunit, -1.09 z-score in test [3] and -0.674 z-score in test [4].
For GAATATTCCCT, the binding signal with RELARELA (p65 homodimer) came to 1.37 z-score; with p50p50 homodimer, 1.19 z-score; with p52p52 homodimer it was 1.3 z-score; in test [1], 1.24 z-score; in test [2] it was 1.28 z-score; in the test with RELB subunit;p50 subunit, 1.04 z-score. For the same sequence, the binding signal with RELB subunit;p52 subunit is 1.2 z-score; in test [3] it was 0.882 z-score; in test [4] it was 1.16 z-score.
As to CAGGGCTCCCT, the binding signal is -0.815 z-score in the test with RELARELA (p65 homodimer); -0.631 z-score in the test with p50p50 homodimer; -0.475 z-score with p52p52 homodimer; -0.698 z-score in test [1]; -0.717 z-score in test [2]; -0.43 z-score in the test with RELB subunit;p50 subunit. In addition, the binding signal in the test with RELB subunit;p52 subunit is -0.477 z-score; in test [3] it was -0.901 z-score; in [4] it was -0.708 z-score.
In the case of CGGTACTCCCT, the binding signal with RELARELA (p65 homodimer) was 0.445 z-score; with p50p50 homodimer it was 0.837 z-score; with p52p52 homodimer, 0.708 z-score; in test [1], 0.515 z-score; in test [2], 0.425 z-score; with RELB subunit;p50 subunit, 0.724 z-score. The binding signal in the test with RELB subunit;p52 subunit came out at 0.415 z-score; in test [3], 0.323 z-score; in test [4] it was 0.382 z-score.

(Values after publication PMC3218832.)
